# Assay outcomes from PubChem BioAssay.
# This is a sample that favours compounds with a hit; in the whole collection about 7.3% have one here.
# HCV inhibitor – HCV inhibition. Huh7.5.1 HCVcc-Cre infection, luciferase reporter, 44 h. Potency, µM (series often up to 41.8 µM), inactives show at the top dose activity change, negative = inhibition, actives largely listed as inhibitors. 3.4% of 340,000 active. AID 651820; further: potency means the concentration at half of the fitted maximal effect
#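 Whole-lifecycle infectious HCVcc-Cre system; cells 1,000/well, compound then virus (~0.5 moi) added 4 h after plating, 44 h culture. Luciferase read 15 sec following 15 min substrate incubation, room temp.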
# HCMV inh – blocks human cytomegalovirus replication; HFF cells, HCMV-luciferase reporter, 72 h; hits give low values; activity change, negative = inhibition, % at 57.5 µM; 4.5% of 410,000 active; AID 1259415; in the data active means activity change below about -60%; inconclusive means no clear call, values can overlap the other calls; inactive means above about -39%
#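 Two-dose cell screen: HFF monolayers treated with compounds and infected with luciferase-expressing HCMV at 1 PFU/cell, 72 h at 37C, then lysed for luciferase measurement.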
# AmpC inh no detg – blocks E. coli AmpC beta-lactamase in detergent-free assay; 0.52% of 330,000 active; P00811; AmpC nitrocefin hydrolysis, absorbance 480 nm, 0.0001% Triton; Potency, µM (titrated, usually from 57.1 µM), inactives show at the highest dose activity change, negative = inhibition, hits mostly inhibitors;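 further: potency means the concentration at half of the fitted maximal effect; plate controls were no compound for no effect and no enzyme for full effect; nearly all actives have a fitted effect of over 20% in size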
# Target sequence (P00811 whole entry, looked up): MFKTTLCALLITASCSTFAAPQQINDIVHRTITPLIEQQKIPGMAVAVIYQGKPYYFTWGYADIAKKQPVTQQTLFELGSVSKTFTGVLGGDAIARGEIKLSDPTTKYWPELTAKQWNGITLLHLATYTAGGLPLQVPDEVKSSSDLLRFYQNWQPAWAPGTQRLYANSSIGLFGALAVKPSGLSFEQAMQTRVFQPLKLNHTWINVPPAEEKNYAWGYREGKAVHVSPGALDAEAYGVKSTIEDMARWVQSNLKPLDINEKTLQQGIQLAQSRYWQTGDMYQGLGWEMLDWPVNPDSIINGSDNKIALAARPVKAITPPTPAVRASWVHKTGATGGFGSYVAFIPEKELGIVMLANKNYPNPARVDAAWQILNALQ
#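 20 mM phosphate pH 7.0 + 0.01% (detergent screen) or 0.0001% Triton X-100; 5.3 nM AmpC reagent; cpd preinc 15 min RT; nitrocefin (800 uM stock) to start; A480 q20 s × 4 min; Activity was normalised to no-enzyme and no-compound control wells.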
# FMDV inh – blocks foot and mouth disease virus; Potency, µM (top dose mostly 57.9 µM), without a hit: top-dose activity change, negative = inhibition, actives largely listed as inhibitors; FMDV antiviral cell-based qHTS; 1.2% of 410,000 active; AID 1159524; calls by dose curve; tested in HEK293T cells; further: read-out not given here; potency means the concentration at half of the fitted maximal effect; nearly all actives have a fitted effect of over 45% in size
# AmpC inh detg – blocks E. coli AmpC beta-lactamase in detergent assay; Potency, µM (highest dose often 114 µM), for inactives: top-dose activity change, negative = inhibition, hits mostly inhibitors; AmpC hydrolysis of nitrocefin, absorbance 480 nm, 0.01% Triton; 0.041% of 370,000 active;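 further: potency means the concentration at half of the fitted maximal effect; 0% = no-compound wells and -100% = no-enzyme wells; nearly all actives have a fitted effect of over 25% in size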
#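 AmpC (5.3 nM in the dispensed reagent) in 20 mM phosphate pH 7.0 with 0.01% (detergent screen) or 0.0001% Triton X-100 was preincubated with compounds for 15 min at room temperature. Nitrocefin was then added from an 800 uM solution, and hydrolysis was followed at 480 nm.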
# * hit, by the source's call; ? = inconclusive; · = not tested or not shown. Unless noted, the call rests on the fitted dose curve; in most records, active means well fitted curve in the direction sought with a large enough effect; inconclusive means small, poorly fitted or top-dose-only effect, or another doubt; inactive means no such curve, though single readings can be large; an effect the other way counts as inactive or inconclusive. Unless noted, on the % scale 0 is the no-effect control and ±100 the full control effect.
SMILES,HCV inhibitor,HCMV inh,AmpC inh no detg,FMDV inh,AmpC inh detg
Cc1ccccc1NC(=O)CSc1ccc(-c2ccccn2)nn1,·,-39,-6%,-11%,3%
NC(=S)N/N=C/c1ccc(-n2nncc2-c2ccc(Cl)cc2)cc1,13µM*,·,-55%,-28%,-5%
CC(Oc1ccccc1F)C(=O)NNC(=O)Cc1ccc(S(=O)(=O)N2CCOCC2)s1 (stereo unspecified),4%,0,·,-3%,·
Cc1ccc2c(c1)N(C(=O)CCC(=O)NCCCN1CCOCC1)CC(C)O2 (stereo unspecified),11%,-65*,-11%,-20%,-12%
CCCCOc1ccc(/C=C/C(=O)OCC(=O)N2CC(=O)Nc3ccccc32)cc1OCC,7.9µM*,1,9%,13µM*,-13%
CC(C)OC(=O)c1c(NC(=O)COc2cccc(Br)c2)sc2c1CCCC2,·,9,·,0%,8%
Cc1ccc2nc(CCl)[n+]([O-])c(-c3ccccc3)c2c1,?,17,-19%,28µM*,-2%
CC1(c2ccccc2)NC(=O)N(CC(=O)Nc2ccc(C(N)=O)cc2)C1=O (stereo unspecified),11%,-62*,115%,-20%,-8%
CCOC(=O)C1=C(COC(=O)COc2cccc(C)c2C)NC(=O)NC1C (stereo unspecified),0%,-16,-4%,-6%,?
O=C(Nc1cccc(OCc2cc(=O)n3c4c(sc3n2)CCCC4)c1)c1ccc(F)cc1,·,1,·,-19%,-4%
CCOC(=O)C1CSCCS(=O)(=O)N1Cc1ccc(F)cc1F (stereo unspecified),·,-17,·,·,·
CCn1c(CNc2ccc(Cl)cc2)nnc1SCCN1CCCCC1,?,-106*,6%,-19%,-1%
Cc1ccc(O)c(NC(=O)c2ccc(Br)c(S(=O)(=O)N3CCCCC3)c2)c1,·,-73*,·,0%,0%
CC(=O)c1cccc(NS(=O)(=O)c2ccc(C(=O)Nc3ccccc3)cc2)c1,4.5µM*,-76*,-43%,-13%,-1%
COc1cc(OC)cc(N(C(=O)C2COc3ccccc3O2)C(C(=O)NC2CCCCC2)c2ccc(O)cc2)c1 (stereo unspecified),?,-77*,-20%,0%,-5%
Cc1ccc(NC(=O)CSc2nc3ccccc3c3nc(CCc4c(C)n[nH]c4C)nn23)cc1F,-2%,?,36%,-18%,-11%
COc1cccc(/C=C/c2ccc3cccc(O)c3n2)c1,?,-95*,-24%,-24%,-7%
Cc1ccc(-c2nc3ccccn3c2Nc2ccc3c(c2)OCO3)o1,·,-101*,·,-23%,?
N=c1c2ccccc2nnn1-c1cccc(C(F)(F)F)c1,18%,-61*,-20%,2%,3%
Cc1occc1C(=O)N/N=C/c1c(O)ccc2ccccc12,?,-101*,-42%,53%,-6%
COc1cccc(NC(=O)CSC2=Nc3ccccc3C3=NC(CC(=O)NCc4ccc5c(c4)OCO5)C(=O)N23)c1 (stereo unspecified),·,36,·,-19%,5%
Cc1nnc(-c2ccccc2)c(=O)n1/N=C/c1c(O)ccc2ccccc12,?,-99*,-23%,-5%,-7%
O=[N+]([O-])c1ccccc1-c1cc(-c2ccccc2O)n[nH]1,0%,10,-10%,13%,?
N#Cc1ccc(C(=O)OCCCc2cc3ccccc3c(=O)o2)cc1,4%,24,-12%,32%,3%
O=C1NC[C@H](CCCCN2C[C@H](Cc3ccccc3)N(CCC3CCCCC3)C(=O)C2=O)N(CCC2CCCCC2)C1=O,·,-8,·,40µM*,·
SMILES,HCV inhibitor,HCMV inh,AmpC inh no detg,FMDV inh,AmpC inh detg
CCn1c(=O)c2ccccc2n(CC(=O)NCCC2=CCCCC2)c1=O,20%,-12,-7%,-7%,?
CC(=O)NCCNc1nc2cc(-c3cc(F)ccc3C)sc2c(=O)n1C,·,17,·,2%,·
CCOC(=O)CC1CCCCN1C(=O)c1cc(COc2cccc3cnccc23)on1 (stereo unspecified),2.2µM*,-87*,63%,2.8µM*,2%
Cc1ccc(NC(=O)CSc2nn(-c3ccccc3)c(=S)s2)cc1S(=O)(=O)N(C)C,?,-78*,28µM*,?,-19%
Cn1c(NC(=O)C[n+]2cc(-c3ccc(F)cc3)n3c2CCC3)cc(=O)n(C)c1=O,12%,-21,-36%,-15%,?
O=C(COC(=O)c1ccc[nH]c1=O)Nc1cc(S(=O)(=O)N2CCCCCC2)ccc1Cl,11%,-22,-4%,-3%,-7%
Cc1ccc(C)c(NS(=O)(=O)c2ccc(-c3cnc(C4CC4)o3)cc2)c1,?,-82*,-9%,-16%,-8%
O=C(COC(=O)c1c(F)cccc1F)Nc1ccc(N2CCCCC2)cc1,20%,23,-15%,13%,·
CN(C)CC(=O)N1[C@@H]2c3ccc(C4=CCCCC4)c(=O)n3C[C@H]1[C@H](CO)[C@H]2C(=O)NCC1CC1,·,-16,·,·,·
COc1ccccc1OCC(=O)OCC(=O)NCCN1C(=O)CSC1=O,21%,-4,-2%,23%,-12%
CCn1cc(C2=NOC(C(=O)Nc3c(C)nn(Cc4ccc(F)cc4)c3C)C2)c(C)n1 (stereo unspecified),?,-19,28%,?,?
O=C(Nc1ccc(Br)cc1)C1OCCc2ccccc21 (stereo unspecified),?,-7,-22%,22%,-3%
Cc1c(O)ccc2c(CN3CCN(C/C=C/c4ccccc4)CC3)cc(=O)oc12,11µM*,-60*,-20%,?,1%
CC(C)(C)OC(=O)N1CCC(NC(=O)c2[nH]c(C(F)(F)F)nc2-c2ccccc2)CC1,·,-6,·,?,·
CCCCn1c(O)c(N=NC(=O)c2ccccc2NS(=O)(=O)c2cccs2)c2ccccc21,-6%,19,-53%,-4%,1%
CCn1c(NC(=O)c2ccc(COc3ccc(C)cc3[N+](=O)[O-])o2)nc2ccccc21,6%,-63*,-19%,-12%,1%
COc1ccc(NC(=O)COc2cc(C)cc(C)c2)cc1S(=O)(=O)N1CCCCC1,4µM*,-34,25%,-29%,?
COc1cccc(NC(=O)COC(=O)c2c3c(nc4ccccc24)CCC(C)C3)c1 (stereo unspecified),2µM*,-25,-28%,32µM*,-13%
Cc1cc(C)cc(N(CCC(=O)Nc2nnc(C3CC3)s2)S(=O)(=O)c2ccc(Cl)cc2)c1,?,-61*,-17%,0%,-11%
CC(C)c1cc(C(F)(F)F)n2nc(C(=O)Nc3ccc4c(c3)OCO4)cc2n1,13µM*,87,18%,22%,-18%
NC(=O)CCCn1c(C(=O)c2ccc(Cl)cc2)c2ccc([N+](=O)[O-])cc2[n+]1[O-],?,?,31%,-3%,-14%
Cn1nc(C(=O)OCC(=O)Nc2ccc(F)cc2Cl)c2ccccc2c1=O,-1%,15,-31%,-9%,·
